Screening data: PubChem, National Center for Advancing Translational Sciences (NCATS)
Most compounds without a hit are left out; they make up all but 7.5% or so of the library.
FLuc counter: qHTS profiling assay for firefly luciferase inhibitor/activator using purifed enzyme and Km concentrations of substrates (counterscreen for miR-21 project); purified FLuc, Km substrates, luminescence inhibition; Potency, µM (top dose mostly 57.5 µM), usual class: inhibitors; 6.9% of 360,000 active; also: nearly all actives have a fitted effect of over 55% in size
Target sequence (P08659 whole entry, looked up): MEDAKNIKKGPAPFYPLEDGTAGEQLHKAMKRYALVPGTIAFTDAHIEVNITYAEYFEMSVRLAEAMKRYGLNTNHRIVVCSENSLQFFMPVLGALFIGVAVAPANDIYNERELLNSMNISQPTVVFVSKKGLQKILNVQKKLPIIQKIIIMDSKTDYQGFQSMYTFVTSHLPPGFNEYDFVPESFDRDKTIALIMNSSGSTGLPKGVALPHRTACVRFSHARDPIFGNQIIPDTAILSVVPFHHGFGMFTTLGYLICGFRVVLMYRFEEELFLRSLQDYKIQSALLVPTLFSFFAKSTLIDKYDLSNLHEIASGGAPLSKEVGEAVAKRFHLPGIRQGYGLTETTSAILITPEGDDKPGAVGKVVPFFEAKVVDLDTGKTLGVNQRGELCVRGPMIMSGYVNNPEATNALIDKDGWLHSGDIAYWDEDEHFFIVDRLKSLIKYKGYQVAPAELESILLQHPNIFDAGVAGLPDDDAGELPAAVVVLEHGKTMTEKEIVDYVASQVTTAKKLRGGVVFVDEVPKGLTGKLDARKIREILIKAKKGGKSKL
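Purified P. pyralis luciferase, 10 nM final, with Km-level 10 uM D-luciferin and 10 uM ATP in 50 mM Tris acetate pH 7.5, 10 mM Mg acetate, 0.01% Tween-20, 0.05% BSA; 6-point qHTS titration about 60 µM downward; luminescence read.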
NPC1 prom act: qHTS Assay for NPC1 Promoter Activators; Huh7 NPC1 promoter luciferase reporter, 24 h; 2.4% of 320,000 active; Potency, µM (doses to about 9.22 µM), usual class: activators; also: nearly all actives have a fitted effect of over 60% in size
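Luminescence read-out of NPC1 promoter-driven luciferase in stably transfected Huh7 cells; compounds delivered in DMSO and left 24 h at 37C, 5% CO2, qHTS titration format.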
SMN2 splice up: qHTS Assay for Enhancers of SMN2 Splice Variant Expression | HEK293 SMN2-luciferase splicing reporter, luminescence, 30-36 h | Potency, µM (highest dose often 46.1 µM), most hits filed as activators | 2.8% of 210,000 active; also: nearly all actives have a fitted effect of over 55% in size
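qHTS luciferase splicing reporter: luminescence rises when SMN2 exon 7 is included in transfected HEK293 cells. Compound exposure lasted 30-36 h at 37C, with 4.5 mM final sodium butyrate as control, followed by a ONE-Glo read.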
Rab9 prom act: qHTS Assay for Rab9 Promoter Activators; AID 485297, 2010; Potency, µM (series often up to 9.22 µM), usual class: activators; Huh7 Rab9 promoter-luciferase reporter, luminescence, 24 h; 2.8% of 320,000 active; also: nearly all actives have a fitted effect of over 60% in size
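Luminescence from Amplite-detected luciferase (10 minutes, ambient) reports Rab9 promoter activation. Before that, stable Rab9-luciferase Huh7 cells (1500/well, reduced-serum OP-MEM I plus 10% FBS) were exposed to compound for 24 hours at 37C.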
ELG1 genotoxic: qHTS screen for small molecules that induce genotoxicity in human embryonic kidney (HEK293T) cells expressing luciferase-tagged ELG1; 1.3% of 330,000 active; AID 504466, 2011; Potency, µM (highest dose often 46 µM), usual class: activators; HEK293T ELG1-luciferase reporter, luminescence, 16 h; also: nearly all actives have a fitted effect of over 60% in size
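Genotoxicity was scored as increased ELG1-luciferase reporter signal, measured by ONE-Glo luminescence (30 min, room temperature). Compound or vehicle exposure of the HEK293T reporter cells lasted 16 hr at 37°C.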
Of the large screens only hits and unclear results are named; the others gave an inactive call. Calls follow the shape of the dose curve; as a rule, active = well fitted curve in the direction sought with a large enough effect; inconclusive = small, poorly fitted or top-dose-only effect, or another doubt; inactive = no such curve, though single readings can be large; an effect the other way counts as inactive or inconclusive.

CSc1ccccc1NC(=O)COC(=O)CCC(=O)c1ccc(F)cc1	none (no result: FLuc counter, NPC1 prom act, SMN2 splice up, Rab9 prom act)
Cc1ccc(C(=O)NC(=S)Nc2cccc3nsnc23)cc1	FLuc counter inconclusive, Rab9 prom act inconclusive
O=C(Nc1nn(Cc2ccc(Cl)cc2)cc1Br)c1ccc(COc2ccccc2Cl)o1	none
O=S1(=O)C=C(Sc2nnc(-c3ccccc3)o2)c2ccccc21	FLuc counter 30µM
Cc1cccc(C(=O)NNC(=O)C2CC2)c1	none (no result: SMN2 splice up)
C=CCC[C@@H](Cc1ccc(F)cc1)C(=O)OC[C@H](Cc1c[nH]c2ccccc12)NC(=O)[C@@H](CC=C)CC(=O)NCCO	none (no result: FLuc counter, NPC1 prom act, SMN2 splice up, Rab9 prom act)
COc1cc(-c2[nH]ncc2CN2CCSCC2)cc(OC)c1OC	ELG1 genotoxic 18.3µM (no result: SMN2 splice up)
Clc1ccc(CSc2ccc(-c3ccco3)nn2)cc1	FLuc counter inconclusive, NPC1 prom act inconclusive, SMN2 splice up inconclusive, Rab9 prom act inconclusive
COc1ccc(Cl)cc1NC(=O)CN(C)CC(=O)NCc1ccc(F)cc1	none (no result: FLuc counter, NPC1 prom act, SMN2 splice up, Rab9 prom act)
COc1cc(C(=O)N/N=C/c2ccc3c(c2)c2ccccc2n3C)ccc1O	FLuc counter 11µM (no result: SMN2 splice up)
O=C(CSC1=NCCN1)NC1CCCCCC1	SMN2 splice up inconclusive
COc1ccc(-c2nc3sc(CCNC(=O)c4ccc(Br)o4)c(C)n3n2)cc1	FLuc counter 11µM (no result: NPC1 prom act, SMN2 splice up, Rab9 prom act, ELG1 genotoxic)
CC(=O)Cc1nsc(NC(=O)c2cn(-c3ccccc3)nc2-c2ccc(Br)cc2)n1	none
Cc1nnc(NC(=O)C(=O)c2cc(C)n(-c3ccc(C)c(C)c3)c2C)s1	none (no result: NPC1 prom act, SMN2 splice up, Rab9 prom act, ELG1 genotoxic)
O=C(c1ccccc1)c1ccc(OCC(O)CN2CCN(S(=O)(=O)N3CCCCC3)CC2)cc1 (configuration not stated)	none
COc1cc(-c2nnc(SCCOc3cc(C)cc(C)c3)o2)cc(OC)c1OC	FLuc counter 15.1µM (no result: NPC1 prom act, SMN2 splice up, Rab9 prom act, ELG1 genotoxic)
CCOC(=O)c1sc(NC(=O)c2cncc(Br)c2)nc1C	FLuc counter 2.13µM, SMN2 splice up 4.47µM, ELG1 genotoxic 18.4µM
Cc1ccc(Nc2nnc(SCC(=O)Nc3cccc(S(=O)(=O)NC4=NCCCCC4)c3)s2)cc1	FLuc counter 1.9µM
Cc1nn2c(N)c(-c3ccccc3)cnc2c1-c1ccccc1	FLuc counter 0.953µM, NPC1 prom act 2.24µM, Rab9 prom act 1.58µM, ELG1 genotoxic inconclusive (no result: SMN2 splice up)
Cc1ccn2cc(C(=O)Nc3cccc(C(=O)NC4CC4)c3)nc2c1	FLuc counter 1.35µM, NPC1 prom act inconclusive, Rab9 prom act inconclusive (no result: SMN2 splice up)
Cc1ccc2nc(NCCc3ccc(Cl)cc3)c3nncn3c2c1	SMN2 splice up inconclusive
CCOc1ccc(Cl)cc1S(=O)(=O)n1nnc2ccccc21	SMN2 splice up 25µM
Cc1nc(SCC(=O)Nc2ccccc2)c2oc3ccccc3c2n1	none (no result: SMN2 splice up)
CC1CC(C)CN(C(=O)COC(=O)c2cc([N+](=O)[O-])ccc2N2CCOCC2)C1 (configuration not stated)	none (no result: SMN2 splice up)
Cc1ccc(N2C(=O)c3n[nH]c(C)c3C2c2ccco2)cc1 (configuration not stated)	FLuc counter 8.5µM, NPC1 prom act inconclusive, SMN2 splice up inconclusive, ELG1 genotoxic inconclusive
COc1ccccc1CNC(=O)CSc1ccc(C)cc1	none
Clc1ccc2nc(-c3ccccc3)cn2c1	FLuc counter 0.477µM, NPC1 prom act 0.398µM, Rab9 prom act 0.398µM, ELG1 genotoxic 0.92µM (no result: SMN2 splice up)
CC(=O)Nc1ccc(S(=O)(=O)NC(CC(=O)NCCC2=CCCCC2)C(C)C)cc1 (configuration not stated)	none
COCCCn1c(C)cc(C(=O)COC(=O)C23CC4CC(CC(O)(C4)C2)C3)c1C	FLuc counter inconclusive, NPC1 prom act inconclusive, Rab9 prom act 0.63µM, ELG1 genotoxic inconclusive (no result: SMN2 splice up)
O=C(NCCc1ccccc1)c1ccc(NCC2CCCO2)c([N+](=O)[O-])c1 (configuration not stated)	FLuc counter inconclusive, NPC1 prom act inconclusive, SMN2 splice up 10µM, Rab9 prom act inconclusive, ELG1 genotoxic inconclusive
CC(=O)c1c(C)[nH]c(C(=O)Nc2cc(C)cc(C)c2)c1C	FLuc counter inconclusive, ELG1 genotoxic inconclusive
CCSc1nnc(NC(=O)c2cccnc2)s1	FLuc counter inconclusive, NPC1 prom act inconclusive, SMN2 splice up inconclusive, ELG1 genotoxic inconclusive
CC(C)(C)c1ccc(/C=C2\SC(=O)N(CCNC(=O)c3cccc(S(=O)(=O)N4CCOCC4)c3)C2=O)cc1	FLuc counter 0.54µM, NPC1 prom act 0.71µM, Rab9 prom act 0.89µM, ELG1 genotoxic inconclusive
